The source made the active and inactive calls.

Assay [1] in a line: small molecules captured by biotinylated probe aFSTL3 – biochemical, small-molecule microarray, fluorescence 635/667, stem cell growth factor project, primary screen (AID 1064).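 Further: measures binding of the biotinylated anti-FSTL3 antibody to printed compounds.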 The conditions noted are these: higher = more signal.
The nature of assay [2]: binders from COS7 lysate, DM2A8 probe, primary screen, torsin A project, cell lysate, small-molecule microarray, fluorescence 635/667 (AID 1065). The following applies: higher = more signal, COS7 lysate expressing mutant human TOR1A.
A short description of assay [3]: small molecules captured by biotinylated probe aFGF2 – biochemical, small-molecule microarray, fluorescence 635/667, stem cell growth factor project, primary screen (AID 1067).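 Further: measures binding of biotinylated aFGF2 protein to printed compounds on slides; z-score merges feature fluorescence and signal-to-noise across triplicate slides.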 The conditions noted are these: higher = more signal.
Assay [4] is described as follows: small molecules captured by biotinylated probe aFGF10 – biochemical, small-molecule microarray, fluorescence 635/667, stem cell growth factor project, primary screen (AID 1071).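 Further: score merges 667 nm spot intensity and signal to noise from triplicate slides.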 The following applies: higher = more signal.
The target in assay [5] is Neurogenic locus notch homolog protein 2 (Homo sapiens) (UniProt Q04721). The experiment in a line: small molecules binding Notch2 protein – biochemical, small-molecule microarray, 635 nm fluorescence, stem cell growth factors, primary screen (AID 1073). The conditions noted are these: higher = more signal.
Sequence of Neurogenic locus notch homolog protein 2 (Homo sapiens) (Q04721 whole entry, looked up, canonical isoform): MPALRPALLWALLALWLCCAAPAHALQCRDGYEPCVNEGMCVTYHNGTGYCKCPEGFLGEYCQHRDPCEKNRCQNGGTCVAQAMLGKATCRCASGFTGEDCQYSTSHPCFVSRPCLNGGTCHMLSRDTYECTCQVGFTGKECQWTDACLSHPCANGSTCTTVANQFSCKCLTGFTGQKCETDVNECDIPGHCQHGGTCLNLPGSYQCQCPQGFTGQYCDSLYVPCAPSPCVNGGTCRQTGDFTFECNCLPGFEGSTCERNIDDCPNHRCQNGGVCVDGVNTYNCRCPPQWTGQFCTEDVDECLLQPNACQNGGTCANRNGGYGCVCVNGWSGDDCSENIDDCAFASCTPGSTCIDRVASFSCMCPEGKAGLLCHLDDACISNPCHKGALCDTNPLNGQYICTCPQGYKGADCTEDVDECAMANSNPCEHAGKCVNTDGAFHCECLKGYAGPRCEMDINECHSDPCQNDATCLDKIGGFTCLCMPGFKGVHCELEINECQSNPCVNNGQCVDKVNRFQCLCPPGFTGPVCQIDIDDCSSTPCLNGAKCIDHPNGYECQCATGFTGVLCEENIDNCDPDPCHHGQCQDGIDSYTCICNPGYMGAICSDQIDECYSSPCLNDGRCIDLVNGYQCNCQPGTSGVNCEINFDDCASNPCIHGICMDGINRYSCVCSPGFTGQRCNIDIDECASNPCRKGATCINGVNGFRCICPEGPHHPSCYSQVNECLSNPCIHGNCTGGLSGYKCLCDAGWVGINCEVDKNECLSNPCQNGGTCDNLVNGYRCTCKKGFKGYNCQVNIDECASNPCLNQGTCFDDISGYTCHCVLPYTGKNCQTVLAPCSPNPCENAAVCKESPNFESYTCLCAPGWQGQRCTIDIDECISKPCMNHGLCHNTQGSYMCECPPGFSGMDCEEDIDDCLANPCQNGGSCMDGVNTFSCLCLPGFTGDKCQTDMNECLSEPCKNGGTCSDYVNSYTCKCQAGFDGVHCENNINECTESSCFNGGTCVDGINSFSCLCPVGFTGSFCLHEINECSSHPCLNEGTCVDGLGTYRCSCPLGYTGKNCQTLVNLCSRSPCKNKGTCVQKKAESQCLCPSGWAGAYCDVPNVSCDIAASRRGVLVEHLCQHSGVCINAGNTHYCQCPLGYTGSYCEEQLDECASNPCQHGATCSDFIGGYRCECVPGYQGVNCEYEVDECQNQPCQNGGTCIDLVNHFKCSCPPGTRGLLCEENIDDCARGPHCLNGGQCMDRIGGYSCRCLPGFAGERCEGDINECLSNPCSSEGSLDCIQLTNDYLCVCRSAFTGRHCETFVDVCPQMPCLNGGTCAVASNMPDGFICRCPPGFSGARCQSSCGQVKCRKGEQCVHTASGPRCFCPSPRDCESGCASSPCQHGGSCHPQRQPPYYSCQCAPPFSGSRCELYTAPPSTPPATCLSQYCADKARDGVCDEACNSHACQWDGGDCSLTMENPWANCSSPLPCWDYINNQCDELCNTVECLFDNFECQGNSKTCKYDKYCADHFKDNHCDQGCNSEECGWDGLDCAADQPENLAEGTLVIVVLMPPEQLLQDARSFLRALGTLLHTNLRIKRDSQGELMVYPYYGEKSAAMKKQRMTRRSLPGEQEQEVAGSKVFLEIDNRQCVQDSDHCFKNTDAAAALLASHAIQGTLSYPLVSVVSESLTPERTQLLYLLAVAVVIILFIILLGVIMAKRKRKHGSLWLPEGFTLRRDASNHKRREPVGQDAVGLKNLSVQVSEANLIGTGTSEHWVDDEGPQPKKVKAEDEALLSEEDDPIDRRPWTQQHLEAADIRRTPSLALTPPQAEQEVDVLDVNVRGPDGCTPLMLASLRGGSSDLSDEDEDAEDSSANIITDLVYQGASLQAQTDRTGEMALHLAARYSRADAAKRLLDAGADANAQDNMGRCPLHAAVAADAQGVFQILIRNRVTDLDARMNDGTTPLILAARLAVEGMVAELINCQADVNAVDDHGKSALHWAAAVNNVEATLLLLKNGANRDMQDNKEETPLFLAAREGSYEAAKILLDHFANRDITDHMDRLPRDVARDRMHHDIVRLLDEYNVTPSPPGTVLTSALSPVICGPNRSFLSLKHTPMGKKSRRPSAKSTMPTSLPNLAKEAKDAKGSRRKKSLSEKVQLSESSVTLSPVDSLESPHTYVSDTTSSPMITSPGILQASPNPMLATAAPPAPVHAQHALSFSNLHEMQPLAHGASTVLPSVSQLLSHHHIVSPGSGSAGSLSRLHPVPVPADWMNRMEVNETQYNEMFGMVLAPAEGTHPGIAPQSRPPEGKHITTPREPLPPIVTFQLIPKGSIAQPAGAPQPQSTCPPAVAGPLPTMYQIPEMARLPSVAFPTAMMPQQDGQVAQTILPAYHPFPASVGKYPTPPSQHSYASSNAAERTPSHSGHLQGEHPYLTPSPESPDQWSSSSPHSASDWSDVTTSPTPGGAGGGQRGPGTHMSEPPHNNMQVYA
Assay [6] addresses Pro-neuregulin-1, membrane-bound isoform (Homo sapiens) (UniProt Q02297). In words: small molecules binding neuregulin-1 protein – biochemical, small-molecule microarray, fluorescence 635/667, psychiatric disease protein project, primary screen (AID 1075).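 Further: score combines 667 nm spot fluorescence with signal to noise.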 The following applies: NRG1 binding, 635 nm fluorescence, higher = more signal.
Assay [7] deals with Neuregulin-1 EGF-like domain. In words: small molecules binding NRG1 EGF domain – biochemical, small-molecule microarray, 635 nm fluorescence, primary screen (AID 1081).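 Further: binding of the protein to compounds printed on small-molecule microarray slides.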 The following applies: higher = more signal.
Assay [8] is described as follows: FRG1 expression reporter modulators in myotubes – cell-based, C2C12 myotubes, firefly/Renilla luciferase, luminescence, FRG1 inhibition for FSHD, primary screen (AID 1084). The conditions noted are these: FRG1 promoter luciferase, higher = more signal, called active from +8 up or from −8 down.
The nature of assay [9]: small molecules captured by biotinylated probe aFST – biochemical, small-molecule microarray, fluorescence 635/667, stem cell growth factor project, primary screen (AID 1086).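 Further: score merges 667 nm fluorescence with signal-to-noise of each printed compound spot.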 The conditions noted are these: higher = more signal.
Assay [10] in a line: binders of probe aHhip on microarray, primary screen, stem cell growth factor project, biochemical, small-molecule microarray, fluorescence 635/667 (AID 1087).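 Further: score merges spot fluorescence at 667nm with spot signal to noise ratio.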 The conditions noted are these: higher = more signal.
Assay [11] deals with PRMT1 (protein arginine N-methyltransferase 1). In words: small molecules binding arginine methyltransferase PRMT1 – biochemical, small-molecule microarray, 635 nm fluorescence, primary screen (AID 1088).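 Further: binding of Prmt1 protein to compounds spotted on small-molecule microarray slides.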 The following applies: higher = more signal.
Assay [12] in a line: growth effects on S. cerevisiae YJM789 – YJM789 clinical isolate, OD600, 24 h, basal, primary screen (AID 1089).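 Further: growth of clinical yeast isolate S. cerevisiae YJM 789 seeded 1000 cells per well; test concentration not given here.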 The following applies: higher = more signal, called active from +8 up or from −8 down.
Assay [13] can be described thus: S. pombe growth modifiers, basal conditions – strain 972, OD600, 24 h, no modulator, primary screen (AID 1090).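 Further: basal condition with compound alone and no growth modifier present; test concentration not given here.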 The following applies: S. pombe 972 growth, higher = more signal, called active from +8 up or from −8 down.
Assay [14] can be described thus: budding yeast growth modifiers under rapamycin – strain BY4716, OD600, 96 h, primary screen (AID 1091). Further: test concentration not given here. The following applies: S. cerevisiae BY4716 + rapamycin, higher = more signal, called active from +8 up or from −8 down.
Assay [15] deals with Torsin-1A-interacting protein 2 (Homo sapiens) (UniProt Q8NFQ8). The experiment in a line: small molecules binding lysate-expressed LULL1 – cell lysate, human LULL1 lysate, 635/667 nm fluorescence, primary screen (AID 1092).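 Further: probe is lysate of COS7 cells overexpressing human LULL1; score merges per-feature 667 nm fluorescence with signal-to-noise.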 The conditions noted are these: small-molecule microarray, hLULL1 lysate binding, 635 nm fluorescence; higher = more signal.
Sequence of Torsin-1A-interacting protein 2 (Homo sapiens) (Q8NFQ8 whole entry, looked up): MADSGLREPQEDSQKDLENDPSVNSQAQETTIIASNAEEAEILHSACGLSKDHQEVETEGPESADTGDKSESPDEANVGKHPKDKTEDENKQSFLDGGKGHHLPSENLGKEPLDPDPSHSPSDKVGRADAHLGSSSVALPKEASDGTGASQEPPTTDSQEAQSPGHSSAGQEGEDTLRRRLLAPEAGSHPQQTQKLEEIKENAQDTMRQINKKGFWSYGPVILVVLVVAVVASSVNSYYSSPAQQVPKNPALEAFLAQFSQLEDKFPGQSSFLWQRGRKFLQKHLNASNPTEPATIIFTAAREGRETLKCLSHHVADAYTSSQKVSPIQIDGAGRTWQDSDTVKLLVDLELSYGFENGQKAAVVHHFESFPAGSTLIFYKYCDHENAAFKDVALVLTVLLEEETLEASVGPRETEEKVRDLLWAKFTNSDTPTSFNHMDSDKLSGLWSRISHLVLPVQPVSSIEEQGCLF
Assay [16] in a line: optical density change of DRC41 E. coli – strain DRC41, OD650, 24 h, E. coli filamentation project, primary screen (AID 1093).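 Further: MC1000 strain lacking acrAB efflux and sulA so SOS filamentation is blocked; test concentration not given here.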 The following applies: E. coli DRC41 growth, higher = more signal, called active from +8 up or from −8 down.
Assay [17] is described as follows: probe aLefty2 binding to arrayed compounds – biochemical, biotinylated probe, 635/667 nm fluorescence, primary screen (AID 1094).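 Further: score merges spot fluorescence near 667 nm with spot signal-to-noise ratio.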 The conditions noted are these: small-molecule microarray, higher = more signal.
Assay [18] concerns Noggin (protein binding on small-molecule microarray). In words: small molecules binding Noggin protein – biochemical, 635/667 nm fluorescence, primary screen (AID 1095).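 Further: score merges 667 nm feature fluorescence with signal to noise over triplicate slides.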 The following applies: 635 nm fluorescence, higher = more signal.
Assay [19] addresses Neurogenic locus notch homolog protein 3 (Homo sapiens) (UniProt Q9UM47). The experiment in a line: small molecules binding NOTCH3 protein – biochemical, 635/667 nm fluorescence, primary screen (AID 1096). The following applies: small-molecule microarray, 635 nm fluorescence, higher = more signal.
The nature of assay [20]: probe aEGFR binding to arrayed compounds – biochemical, biotinylated probe, 635/667 nm fluorescence, primary screen (AID 1097).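 Further: probe is a biotinylated anti-EGFR antibody binding compounds printed on slides; score combines fluorescence near 667 nm and signal to noise of each spot.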 The conditions noted are these: small-molecule microarray, higher = more signal.

Sequence of Pro-neuregulin-1, membrane-bound isoform (Homo sapiens) (Q02297 whole entry, looked up, the tested form may be a part, canonical isoform): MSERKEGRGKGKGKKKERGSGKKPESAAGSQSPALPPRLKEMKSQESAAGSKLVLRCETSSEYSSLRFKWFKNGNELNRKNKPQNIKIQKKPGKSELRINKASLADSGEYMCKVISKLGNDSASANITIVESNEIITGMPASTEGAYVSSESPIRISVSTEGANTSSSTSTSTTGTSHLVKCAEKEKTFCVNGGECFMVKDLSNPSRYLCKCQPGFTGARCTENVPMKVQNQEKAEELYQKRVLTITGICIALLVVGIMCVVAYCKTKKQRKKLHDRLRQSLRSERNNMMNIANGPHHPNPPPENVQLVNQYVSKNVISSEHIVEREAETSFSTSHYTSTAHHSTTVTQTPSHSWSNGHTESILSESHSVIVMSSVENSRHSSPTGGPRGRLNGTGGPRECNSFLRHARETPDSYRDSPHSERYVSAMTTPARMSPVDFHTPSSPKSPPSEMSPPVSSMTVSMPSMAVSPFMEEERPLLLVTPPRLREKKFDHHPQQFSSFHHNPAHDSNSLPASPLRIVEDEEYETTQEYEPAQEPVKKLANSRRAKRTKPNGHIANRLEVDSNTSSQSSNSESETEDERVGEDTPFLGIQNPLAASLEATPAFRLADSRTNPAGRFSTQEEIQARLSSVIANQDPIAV

Consider `COC(=O)[C@@]1(Cc2ccc(F)cc2)[C@H]2c3cc(C(=O)N(C)C)n(CCn4cc([N+](=O)[O-])nc4C)c3C[C@H]2CN1C(=O)c1ccccc1`, for which the composite z-score is 0.729 in assay [1]; -0.498 in assay [2]; 0.22 in assay [3]; 0.422 in assay [4]; 1.43 in [5]; 1.36 in assay [6]. The composite z-score is 1.19 in assay [7]; 0.593 in assay [9]; -0.166 in assay [10]; -0.394 in [11]; 2.87 in assay [15]; 0.12 in [17]. Moreover, the composite z-score is -0.885 in assay [18], -0.455 in [19] and -0.0039 in [20]. In addition, the z-score was 1.26 (inactive) in assay [8]; 0.126 (inactive) in assay [12]; 0.713 (inactive) in [13]; 0.942 (inactive) in [14]; -1.66 (inactive) in [16].

For the compound `C=CCC(OC(C)=O)[C@@H]1[C@@H](N(Cc2cccc3ccccc23)C(=O)c2cccc3ccccc23)c2cc(OCCCO)ccc2N1C(=O)Cc1ccc2ccccc2c1` (stereo not given in full), the composite z-score in [1] is -0.101; in assay [2], -0.391; in assay [3], -0.116; in assay [4] it was 0.19; in assay [5], -0.168; in assay [6] it was -0.371. The composite z-score in assay [7] was -0.648; in [9], -0.0942; in [10], -0.166; in [11] it was -0.254; in assay [15], -0.0809; in [17] it was -0.193. Moreover, the composite z-score in [18] was 0.0493; in [19], 0.002; in [20], -0.0675. The z-score in assay [8] was -1.89 (inactive); in assay [12], -0.796 (inactive); in assay [13], 0.0827 (inactive); in assay [14], -1.45 (inactive); in assay [16], -0.225 (inactive).

For `CN1C(=O)C2C=CC(C(O)c3ccc(-c4ccccc4)s3)N(Nc3ccccc3)C2C1=O` (stereo not given), the composite z-score is 0.876 in [1]; 0.358 in assay [2]; 0.0754 in assay [3]; 0.454 in assay [4]; 1.67 in assay [5]; 1.43 in assay [6]. Also, the composite z-score was found to be 1.09 in assay [7]; 1.15 in [9]; 0.245 in assay [10]; 0.932 in [11]; 2.91 in [15]; 0.182 in assay [17]. Further, the composite z-score is -0.399 in assay [18], 1.11 in [19] and -0.0043 in assay [20]. In addition, the z-score in assay [8] was 0.0583 (inactive); in assay [12] it was -1.29 (inactive); in assay [13], 0.447 (inactive); in [14], 0.164 (inactive); in [16], -0.576 (inactive).

As for `CCCC=C(CCC)[C@@H](NC(=O)c1ccco1)c1ccc(C(=O)OC)cc1`, the composite z-score turned out to be 0.0801 in [1]; 0.127 in assay [2]; 0.209 in assay [3]; 0.72 in assay [4]; 1.52 in assay [5]; 1.65 in assay [6]. Besides, the composite z-score is 1.2 in assay [7]; 0.594 in assay [9]; -0.0507 in assay [10]; 0.997 in assay [11]; 3.52 in assay [15]; 0.198 in assay [17]. Moreover, the composite z-score in [18] was 0.678; in [19] it was 1.06; in assay [20] it was -0.15. Moreover, the z-score in assay [8] was 0.467 (inactive); in assay [12], 1.06 (inactive); in assay [13], 0.113 (inactive); in assay [14] it was 2.22 (inactive); in assay [16], -0.868 (inactive).

As to `COC(=O)[C@@]1(Cc2ccccc2)[C@H]2c3cc(C(=O)N4CCCC4)n(Cc4ccc(C(F)(F)F)nc4)c3C[C@H]2CN1C(=O)c1ccccc1`, the composite z-score in [1] amounted to 0.356; in assay [2], 1.74; in [3], 0.237; in [4] it was 0.747; in assay [5], 1.54; in assay [6] it was 1.98. Moreover, the composite z-score was 1.37 in assay [7]; 2.11 in [9]; 0.0858 in [10]; 1.19 in assay [11]; 3.64 in assay [15]; 0.226 in [17]. Also, the composite z-score in assay [18] amounted to 0.073; in assay [19], 1.03; in [20], 0.265. The z-score in [8] was 0.419 (inactive); in [12], -0.461 (inactive); in [13], 0.449 (inactive); in [14], 1.98 (inactive); in assay [16], -0.35 (inactive).
